Test results: PubChem BioAssay (NCI)
Compounds without any hit were thinned out: in the full panel of roughly 83,000, 20% have a hit.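 Cells were grown in 96-well plates and exposed to the test compound at a single concentration for 48 hours; results are reported as percent growth, with values below 10 considered active.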 Values without a mark were called inactive.

Tested on: MDA-MB-468 breast
Test: NCI-60 one-dose screen, 48 h (100 = growth as untreated, 0 = no growth, -100 = all killed)
Settings: 10 µM unless noted

| Structure (SMILES) | growth [%] |
| --- | --- |
| COc1cc(-c2ccc[nH]2)[nH]c1/C=C1\N=C(C)C(C(=O)NC(C)C)=C1C | 44 |
| N#Cc1c(-c2ccc(Cl)cc2)nc(NN2C(=O)c3ccccc3C2=O)nc1N1CCOCC1 | 99.4 |
| CC(C)(C)[Si](C)(C)OC1[C@@H](CNC(N)=O)O[C@@H](n2cnc3c(NC(=O)Nc4ccccc4)ncnc32)[C@H]1O[Si](C)(C)C(C)(C)C (stereo partly drawn) | 85.2 |
